Among all 48,000 compounds or so, about 13,000 (27%) showed an effect of 50% or more. Some of the results follow.
Tested on: Wolbachia pipientis
Experiment: Anti-Wolbachia Cell-Based Screen
Format: functional
Parameters: scale not given: in the data most compounds retested in dose-response had high values
Conditions: 5 µM

| Structure (SMILES) | Percent Effect |
| --- | --- |
| c1cc2c(c(-c3cc(N4CCOCC4)ncn3)c1)CCNC2 | 6.934% |
| CC(C)c1ncc2c(n1)CN(Cc1nc(-c3ccco3)no1)CC2 | 103.4% |
| Cc1nc2ccccn2c1CN(Cc1cccnc1)CC1CCCO1 (configuration not stated) | -2.807% |
| Cc1cc(C(=O)N2CCCC3(COCCN(c4ccccc4)C3)C2)[nH]n1 (configuration not stated) | -3.26% |
| COC(=O)c1cccc(C(=O)N2CCN(c3cc(Cl)ccc3C)CC2)n1 | 103.9% |
| CC/C=C(/C)C(=O)NCc1ccnc(OC2CCOCC2)c1 | -6.645% |
| Cn1nc(C(=O)N2CCCCC2c2nc3cc(F)ccc3[nH]2)ccc1=O (configuration not stated) | 6.226% |
| O=C(N1CCCC1)N1CCn2c(Cn3cccn3)cnc2C1 | 0.9982% |
| CC(Nc1ccc(Oc2cccc(C#N)c2)cc1)C(=O)NC1CC1 (configuration not stated) | 1.244% |
| CC(=O)Nc1ccc(CNC2CCCSC2)cc1 (configuration not stated) | -9.842% |
| COc1ccccc1CN1CCC(Cc2cnc(CN(C)C)cn2)CC1 | 110% |
| Cc1noc(C2CCCCN2C(=O)NCc2ccco2)n1 (configuration not stated) | 91.67% |
| CNS(=O)(=O)Cc1cccc(CNc2ccc(C#N)cn2)c1 | 5.411% |
| COc1ccccc1Oc1ncccc1CNC(=O)C1(C)CCCNC1 (configuration not stated) | 21.66% |
| Cc1nnc(SCCNC(=O)Cn2cnc3ccccc3c2=O)s1 | -10.12% |
| Cc1cc(C)n(-c2ccc(C(=O)N3CCCC3c3cnn(C)c3)cc2)n1 (configuration not stated) | -0.5529% |
| Cn1cc(-c2ccnc(NCC3CCN(Cc4ccccc4)C3)n2)cn1 (configuration not stated) | 1.277% |
| CC(C)C(=O)N1CCCC12CCCN(C(=O)c1ccno1)C2 (configuration not stated) | -3.277% |
| Cl.O=C1NCCCCC1NCc1csc(-c2ccccn2)n1 (configuration not stated) | -2.48% |
| COCCc1noc(CN2CC(n3nc(C)cc3C)C2)n1 | 87.49% |
| CN(CC(=O)NCCc1cc2ccccc2o1)S(C)(=O)=O | 6.714% |
| Cc1ccc(C)c(OC2CCN(C(=O)CNc3ccccc3Cl)CC2)c1 | 209.6% |
| CC(C)(C)c1cnc(CN2CCCS2(=O)=O)o1 | -7.665% |
| CN(C)S(=O)(=O)c1ccc(CNc2ccc(Cl)cn2)cc1 | -2.882% |

| Structure (SMILES) | Percent Effect |
| --- | --- |
| CCCN1CCC(CC(=O)N2CC(C)(C)[C@@](C)(O)C2)CC1 | 2.3% |
| Cc1cccc(CSc2ncc(Cl)c(C(=O)O)n2)c1 | 112.8% |
| CCc1c(C(=O)N2CCN(c3cnccn3)CC2)cnn1C(C)(C)C | 78.79% |
| COc1ccc(Oc2ncccc2NC(=O)N2CCOCC2)cc1 | 2.048% |
| CCOCCC(=O)NCCNc1nccc(C(F)(F)F)n1 | -1.225% |
| N#CCCCn1nnc(C2(NC(=O)c3ccccc3)CCCC2)n1 | -18.68% |
| N#Cc1ccc(CN2CCCCC2Cn2cncn2)c(F)c1 (configuration not stated) | -2.215% |
| CN1CCN(Cc2c[nH]cn2)CC12CCC(=O)N(CC1CC1)CC2 (configuration not stated) | -17.33% |
| COc1ccc2c(c1)CC(NCCCn1nc(C)nc1C)CC2 (configuration not stated) | 101% |
| CCN(C(=O)C1CCC1)C(c1cccnc1)c1ccc2c(c1)CCO2 (configuration not stated) | -9.854% |
| Cc1noc(C2CCN(C(=O)CCNc3ncccn3)CC2)n1 | 14.51% |
| CCCn1ncc(C(=O)N2CCN(C3CCSCC3)CC2)c1C | 7.373% |
| CN(c1nc(Cn2cc(Br)ccc2=O)cs1)C1CC1 | -13.88% |
| O=C(NCC1CC1)[C@@H]1CCO[C@@H]2CCN(c3ncccn3)C[C@@H]21.O=C(O)C(F)(F)F | -3.49% |
| Cc1cnc(CCNC(=O)NCCOc2ncccc2Cl)s1 | -4.9% |
| CCNC(=O)N1CCC2(CC1)CCn1c(-c3ccccc3)cnc12 | -10.02% |
| CC(NC(=O)N1CCc2sccc2C1)c1nncn1C (configuration not stated) | 8.221% |
| c1cc(-c2nnc([C@H]3CCNC3)o2)ccn1 | -9.06% |
| CCOC1CCC2(CCN(C(=O)c3csnn3)CC2)c2ccccc21 (configuration not stated) | 117.6% |
| Cc1nc(N2CCCC2C(=O)NCc2ccsc2)nc2ccccc12 (configuration not stated) | -0.4338% |
| CC(C)N(C)S(=O)(=O)c1ccc2c(c1)CCN(C(=O)c1cccnn1)C2 | 105.4% |
| Cc1cc(Cl)c(C)c(S(=O)(=O)N2CCN(Cc3ccccn3)CC2)c1Cl | 101.6% |
| COCCN1CCc2cc(C(=O)O)c(-c3ccoc3)nc2CC1.O=C(O)C(F)(F)F.O=C(O)C(F)(F)F | -9.804% |

Reference: ChEMBL document CHEMBL3988442, “University of Dundee, Small-Polar-MMV Screening Library” (2021)
